Results published in PMC9911399, “Two distinct binding modes provide the RNA-binding protein RbFox with extraordinary sequence specificity”.
Substitutions are numbered along the chain they refer to; changes in the protein carry UniProt numbers. Whole data set: some 16,000 sequences, median “ka relative to ugcaugu” near 0.0091, cut for the highest 2% near 0.032. Many of the other results were omitted from the sample, so the highest values are more common in it than they were.

T1: RBFOX1 RRM (Homo sapiens, UniProt Q9NWB1 109-208)
T1 sequence: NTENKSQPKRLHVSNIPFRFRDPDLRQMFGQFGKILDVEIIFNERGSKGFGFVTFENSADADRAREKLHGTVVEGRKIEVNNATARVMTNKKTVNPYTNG

B1: CAACCGU (DNA:RNA)
RNA: GGGAGACCGGAAUUCAGAUUGUCCCAACCGUUUAAAUCCCGUCGUAGCCACCA
DNA 1: CAATCTGAATTCCGGTCTCCC
DNA 2: TGGTGGCTACGACGGGATT
B2: UACAUGG (DNA:RNA)
RNA: B1 RNA with C25U, A27C, C28A, C29U, U31G
DNA 1: CAATCTGAATTCCGGTCTCCC
DNA 2: TGGTGGCTACGACGGGATT
B3: UUGCUAC (DNA:RNA)
RNA: B1 RNA with C25U, A26U, A27G, C29U, G30A, U31C
DNA 1: CAATCTGAATTCCGGTCTCCC
DNA 2: TGGTGGCTACGACGGGATT
B4: GAUACGC (DNA:RNA)
RNA: B1 RNA with C25G, A27U, C28A, U31C
DNA 1: CAATCTGAATTCCGGTCTCCC
DNA 2: TGGTGGCTACGACGGGATT
B5: GUCGGGG (DNA:RNA)
RNA: B1 RNA with C25G, A26U, A27C, C28G, C29G, U31G
DNA 1: CAATCTGAATTCCGGTCTCCC
DNA 2: TGGTGGCTACGACGGGATT
B6: CGGGUUG (DNA:RNA)
RNA: B1 RNA with A26G, A27G, C28G, C29U, G30U, U31G
DNA 1: CAATCTGAATTCCGGTCTCCC
DNA 2: TGGTGGCTACGACGGGATT
B7: GGGUUUA (DNA:RNA)
RNA: GGGAGACCGGAAUUCAGAUUGUCCGGGUUUAUUAAAUCCCGUCGUAGCCACCA
DNA 1: CAATCTGAATTCCGGTCTCCC
DNA 2: TGGTGGCTACGACGGGATT
B8: CACCGGG (DNA:RNA)
RNA: B1 RNA with A27C, C29G, U31G
DNA 1: CAATCTGAATTCCGGTCTCCC
DNA 2: TGGTGGCTACGACGGGATT
B9: GGGGUUA (DNA:RNA)
RNA: B7 RNA with U28G
DNA 1: CAATCTGAATTCCGGTCTCCC
DNA 2: TGGTGGCTACGACGGGATT
B10: GGGGGGG (DNA:RNA)
RNA: B7 RNA with U28G, U29G, U30G, A31G
DNA 1: CAATCTGAATTCCGGTCTCCC
DNA 2: TGGTGGCTACGACGGGATT
B11: CGGGUUA (DNA:RNA)
RNA: B7 RNA with G25C, U28G
DNA 1: CAATCTGAATTCCGGTCTCCC
DNA 2: TGGTGGCTACGACGGGATT
B12: GGGGUUG (DNA:RNA)
RNA: B7 RNA with U28G, A31G
DNA 1: CAATCTGAATTCCGGTCTCCC
DNA 2: TGGTGGCTACGACGGGATT
B13: CGGGGGG (DNA:RNA)
RNA: B1 RNA with A26G, A27G, C28G, C29G, U31G
DNA 1: CAATCTGAATTCCGGTCTCCC
DNA 2: TGGTGGCTACGACGGGATT
B14: GUGGCCC (DNA:RNA)
RNA: B7 RNA with G26U, U28G, U29C, U30C, A31C
DNA 1: CAATCTGAATTCCGGTCTCCC
DNA 2: TGGTGGCTACGACGGGATT
B15: GGGUGUG (DNA:RNA)
RNA: B7 RNA with U29G, A31G
DNA 1: CAATCTGAATTCCGGTCTCCC
DNA 2: TGGTGGCTACGACGGGATT
B16: CCGGGUG (DNA:RNA)
RNA: B7 RNA with G25C, G26C, U28G, U29G, A31G
DNA 1: CAATCTGAATTCCGGTCTCCC
DNA 2: TGGTGGCTACGACGGGATT
B17: GGGUGGU (DNA:RNA)
RNA: B7 RNA with U29G, U30G, A31U
DNA 1: CAATCTGAATTCCGGTCTCCC
DNA 2: TGGTGGCTACGACGGGATT
B18: CGGGGUG (DNA:RNA)
RNA: B7 RNA with G25C, U28G, U29G, A31G
DNA 1: CAATCTGAATTCCGGTCTCCC
DNA 2: TGGTGGCTACGACGGGATT
B19: CGGGUGG (DNA:RNA)
RNA: B7 RNA with G25C, U28G, U30G, A31G
DNA 1: CAATCTGAATTCCGGTCTCCC
DNA 2: TGGTGGCTACGACGGGATT
B20: GGGUGUC (DNA:RNA)
RNA: B7 RNA with U29G, A31C
DNA 1: CAATCTGAATTCCGGTCTCCC
DNA 2: TGGTGGCTACGACGGGATT
B21: ACGGGUG (DNA:RNA)
RNA: B7 RNA with G25A, G26C, U28G, U29G, A31G
DNA 1: CAATCTGAATTCCGGTCTCCC
DNA 2: TGGTGGCTACGACGGGATT
B22: GGGGUGG (DNA:RNA)
RNA: B7 RNA with U28G, U30G, A31G
DNA 1: CAATCTGAATTCCGGTCTCCC
DNA 2: TGGTGGCTACGACGGGATT
B23: GGGGGUG (DNA:RNA)
RNA: B7 RNA with U28G, U29G, A31G
DNA 1: CAATCTGAATTCCGGTCTCCC
DNA 2: TGGTGGCTACGACGGGATT
B24: CUGGACU (DNA:RNA)
RNA: B1 RNA with A26U, A27G, C28G, C29A, G30C
DNA 1: CAATCTGAATTCCGGTCTCCC
DNA 2: TGGTGGCTACGACGGGATT
B25: AUUAGUU (DNA:RNA)
RNA: B1 RNA with C25A, A26U, A27U, C28A, C29G, G30U
DNA 1: CAATCTGAATTCCGGTCTCCC
DNA 2: TGGTGGCTACGACGGGATT
B26: UACCGUC (DNA:RNA)
RNA: B1 RNA with C25U, A27C, C29G, G30U, U31C
DNA 1: CAATCTGAATTCCGGTCTCCC
DNA 2: TGGTGGCTACGACGGGATT
B27: ACUAUCA (DNA:RNA)
RNA: B7 RNA with G25A, G26C, G27U, U28A, U30C
DNA 1: CAATCTGAATTCCGGTCTCCC
DNA 2: TGGTGGCTACGACGGGATT
B28: UGGGUGG (DNA:RNA)
RNA: B7 RNA with G25U, U28G, U30G, A31G
DNA 1: CAATCTGAATTCCGGTCTCCC
DNA 2: TGGTGGCTACGACGGGATT
B29: GUCGUUC (DNA:RNA)
RNA: B7 RNA with G26U, G27C, U28G, A31C
DNA 1: CAATCTGAATTCCGGTCTCCC
DNA 2: TGGTGGCTACGACGGGATT
B30: UUGGGAA (DNA:RNA)
RNA: B7 RNA with G25U, G26U, U28G, U29G, U30A
DNA 1: CAATCTGAATTCCGGTCTCCC
DNA 2: TGGTGGCTACGACGGGATT
B31: UUGGGGG (DNA:RNA)
RNA: B1 RNA with C25U, A26U, A27G, C28G, C29G, U31G
DNA 1: CAATCTGAATTCCGGTCTCCC
DNA 2: TGGTGGCTACGACGGGATT
B32: UUGGGUG (DNA:RNA)
RNA: B7 RNA with G25U, G26U, U28G, U29G, A31G
DNA 1: CAATCTGAATTCCGGTCTCCC
DNA 2: TGGTGGCTACGACGGGATT
B33: CCGUGCG (DNA:RNA)
RNA: B7 RNA with G25C, G26C, U29G, U30C, A31G
DNA 1: CAATCTGAATTCCGGTCTCCC
DNA 2: TGGTGGCTACGACGGGATT
B34: GUGCGUG (DNA:RNA)
RNA: B7 RNA with G26U, U28C, U29G, A31G
DNA 1: CAATCTGAATTCCGGTCTCCC
DNA 2: TGGTGGCTACGACGGGATT
B35: CGUGUCC (DNA:RNA)
RNA: B7 RNA with G25C, G27U, U28G, U30C, A31C
DNA 1: CAATCTGAATTCCGGTCTCCC
DNA 2: TGGTGGCTACGACGGGATT
B36: UUGCGUC (DNA:RNA)
RNA: B7 RNA with G25U, G26U, U28C, U29G, A31C
DNA 1: CAATCTGAATTCCGGTCTCCC
DNA 2: TGGTGGCTACGACGGGATT
B37: UUGUGUG (DNA:RNA)
RNA: B7 RNA with G25U, G26U, U29G, A31G
DNA 1: CAATCTGAATTCCGGTCTCCC
DNA 2: TGGTGGCTACGACGGGATT
B38: CUUGUCC (DNA:RNA)
RNA: B1 RNA with A26U, A27U, C28G, C29U, G30C, U31C
DNA 1: CAATCTGAATTCCGGTCTCCC
DNA 2: TGGTGGCTACGACGGGATT
B39: UUGCGUG (DNA:RNA)
RNA: B7 RNA with G25U, G26U, U28C, U29G, A31G
DNA 1: CAATCTGAATTCCGGTCTCCC
DNA 2: TGGTGGCTACGACGGGATT
B40: GUGUGCG (DNA:RNA)
RNA: B7 RNA with G26U, U29G, U30C, A31G
DNA 1: CAATCTGAATTCCGGTCTCCC
DNA 2: TGGTGGCTACGACGGGATT
B41: UUGUCCC (DNA:RNA)
RNA: B7 RNA with G25U, G26U, U29C, U30C, A31C
DNA 1: CAATCTGAATTCCGGTCTCCC
DNA 2: TGGTGGCTACGACGGGATT

Molecular target: T1, RBFOX1 RRM
Test: EMSA; HiTS-Eq, 1 nM pool, 10 min; buffer printed only for the single-RNA assays: 10 mM Tris pH 7.5, 150 mM NaCl, 3.4 mM EDTA, 0.001% NP-40, 30 C
Details: tags: His6 N-terminal (pET28a); label: 5' 32P
In short: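 Purified RbFox RRM, wild type or mutant, was incubated for 10 min in 50 µL with 1 nM of a 5′-radiolabelled RNA pool carrying 7 randomized nucleotides, whose flanks were annealed to DNA oligonucleotides, over a series of increasing protein concentrations. Unbound RNA was resolved on 8% native PAGE, cut out, reverse-transcribed, barcoded by PCR and sequenced on an Illumina HiSeq 2500. Relative association constants were derived from changes in read counts for each RNA species versus the control reaction and normalised to the cognate motif.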

Point of comparison: B12, binding signal 0.0899 KA relative to UGCAUGU. Against it:
- B1 — lower, 0.00135 KA relative to UGCAUGU
- B2 — lower, 0.0106 KA relative to UGCAUGU
- B3 — lower, 0.015 KA relative to UGCAUGU
- B4 — lower, 0.012 KA relative to UGCAUGU
- B5 — lower, 0.0181 KA relative to UGCAUGU
- B6 — lower, 0.0491 KA relative to UGCAUGU
- B7 — lower, 0.0165 KA relative to UGCAUGU
- B8 — lower, 0.00514 KA relative to UGCAUGU
- B9 — lower, 0.0364 KA relative to UGCAUGU
- B10 — lower, 0.0247 KA relative to UGCAUGU
- B11 — lower, 0.0205 KA relative to UGCAUGU
- B13 — lower, 0.0136 KA relative to UGCAUGU
- B14 — lower, 0.0179 KA relative to UGCAUGU
- B15 — lower, 0.0275 KA relative to UGCAUGU
- B16 — lower, 0.0271 KA relative to UGCAUGU
- B17 — lower, 0.0199 KA relative to UGCAUGU
- B18 — lower, 0.0399 KA relative to UGCAUGU
- B19 — lower, 0.0171 KA relative to UGCAUGU
- B20 — lower, 0.0216 KA relative to UGCAUGU
- B21 — lower, 0.0185 KA relative to UGCAUGU
- B22 — lower, 0.0333 KA relative to UGCAUGU
- B23 — lower, 0.0397 KA relative to UGCAUGU
- B24 — lower, 0.00842 KA relative to UGCAUGU
- B25 — lower, 0.00711 KA relative to UGCAUGU
- B26 — lower, 0.0072 KA relative to UGCAUGU
- B27 — lower, 0.00217 KA relative to UGCAUGU
- B28 — lower, 0.0279 KA relative to UGCAUGU
- B29 — lower, 0.0139 KA relative to UGCAUGU
- B30 — lower, 0.0102 KA relative to UGCAUGU
- B31 — lower, 0.0118 KA relative to UGCAUGU
- B32 — lower, 0.0408 KA relative to UGCAUGU
- B33 — lower, 0.0124 KA relative to UGCAUGU
- B34 — lower, 0.0481 KA relative to UGCAUGU
- B35 — lower, 0.00858 KA relative to UGCAUGU
- B36 — lower, 0.0198 KA relative to UGCAUGU
- B37 — lower, 0.0403 KA relative to UGCAUGU
- B38 — lower, 0.0101 KA relative to UGCAUGU
- B39 — lower, 0.0447 KA relative to UGCAUGU
- B40 — lower, 0.0191 KA relative to UGCAUGU
- B41 — lower, 0.0102 KA relative to UGCAUGU
